Results from the supplement of paper PMC6555819.

What follows are sequences tested on PPARg DBDmut IVT, anti-PPARg (DBD mutation: PPARg1 K132A/R137A, NR concentration 270 nM) (assay: PBM binding z-score (relative to random genomic background probes); higher = stronger binding; sequences stand for … in GC…GCGATTGACAGCGTAGAATGAAGG).
In short: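 Custom Agilent 4×180K protein-binding microarrays carried double-stranded probes, each with a 34-nt variable region. These regions held direct-repeat seeds, single-nucleotide variants, half-site ablations and random human genomic background sequences. Ligand-free nuclear receptor dimers were incubated on the arrays for 1 h, antibodies against each partner (one per run) detected binding, and scanned fluorescence was regression-normalized. Binding z-scores take the random background probes as reference.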

| Sequence | PBM binding z-score |
| --- | --- |
| TCTCGGAGGACACGAAAGGCCAGAGCTCGACATC | -0.159 |
| TGTCAAAGTTCAAAGGTAACGGAAGTATCCACAC | 2.48 |
| GCTGCTAGATCAGGTTGGTCAGCTAACGGGTACG | -0.87 |
| TCATATAGGTAAATCCTAGGTGAAAGTCCGATCT | 0.675 |
| GCTTACGGGTCAAAGGCTATAGCATGAATAGAAT | 0.898 |
| TCAAGTAGGTTAGGGGCATTCAGAATGGCGTCGA | 0.234 |
| ATCTCAAGGTAACAAGTTCAGTGAAAGAGAGGAC | 1.1 |
| CCGACTGGGGCAGAAAGGTTACTATACCATCCGG | -1.26 |
| CTCGAAAGGTCGTGCTCAGGTGCGTATACCAAAC | 0.566 |
| CCGACTGGGGCATAAGGGTACCATAAGCCAGCCC | -1.11 |
| TGTCAAAGTTGAAAGGTAACGTAAGTATCCACAC | 0.491 |
| TCGAGTAGGTAAGGGGCATTCAGAATGGCGTCGA | -1.03 |
| CCTACTGGGCCATTCAGAGGTCATTGGTCATATG | 0.266 |
| CAAACTAGGTCAAAGTCAAAGTCGGTTTGTGCCA | 3.93 |
| CAAACTAGGTCAAGAGGTCAACGTCCGCTTCCCG | 2.14 |
| CATACAGGGTCAGCTAGGCCAGAGTCGGGACGGC | 0.297 |
| GCTTGTATATCAAGGTTAAGAAAGACTAAGCTAA | 0.533 |
| ATATGTAGGTTAGCGGGTCATTCAGTTTGCGCAT | 1.79 |
| CGTCCAAGGTCGATGCTAGGTCAGTGAAAGCATT | -0.767 |
| GCAGACAGGTGAAACGCAGGTTACTCAGGGTGGC | -0.933 |

| Sequence | PBM binding z-score |
| --- | --- |
| CGTCCAAGGTCATAGTAGGTCAGTGAAGACAGAT | -0.159 |
| ATCTCTAGGTAAGACTCAGTTCTGTGAAGAACGC | 0.855 |
| TCTCCTAGGTCAACGATGGTCAGCTAATCTGCTA | 1.02 |
| GGAATGAGGGCATTCGAGTTGATAGCATGGCGAT | -0.209 |
| GGAACGAGGGCAAGTTGAGAGCAGAGTTTGATGG | -0.541 |
| TCTTGTAAATCAACAGGAGGTTAAGAAAGATCGA | 0.346 |
| CTACCAAGGTGAACAAGATCGTTGATTACTATTC | 0.79 |
| ATCTGTAGGTAACAAGTTCAGTGAAAGAGAGGAC | 0.975 |
| CCGAGCAGGTTATGGGGCATTCAGGCAACGGTGA | -0.839 |
| GGAACGTGGGCAAGTTGATAGCAGAGTTTGATGG | -0.713 |
| TCGGGTAGGTTAGGGGCATTCAGAATGGCGTCGA | 0.468 |
| ACTGGGAGGACAAAGGTCAGAGCTACGCCAGTGA | 0.253 |
| CGTCCAAGGTCTATGCTAGGTCAGTGAAAGCATT | -0.699 |
| TCGAGAAGGTTACCAATGGGGCATTCAGCTTTCT | -0.173 |
| GCATATAGGTAATACAAGCTGAAAGTCCGATTGT | 0.595 |
| TCTTGTAGATCAACAAGAGGTTAAGAAAGATCGA | 0.787 |
| ACTAGCAGGCCATGGGTCACTCAAGATTAGTCCG | -0.346 |
| CGAACTAGGTAAGAACAGGACAGTGAAGGATGAT | 0.0684 |
| ACTAGTTCGTCAGCTGAGGTCACACACAATTCGG | 1.22 |
| TAGCCTGGGTCATTGGGCCAGTATAGTACGCATC | -0.475 |
